Source: PubChem BioAssay
Sampled rows, rich in hits. Any-hit rate of the full collection: about 1.2%.
BCLXL inh = Bcl-xL (human) inhibition | Q07817 | GST-Bcl-xL / FITC-Bim BH3 peptide fluorescence polarization | inhibition, % at 10.9 µM | 320,000 tested, 0.7% active;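 active = inhibition above the mean of all tested compounds plus 3 SD, cutoff set per campaign, cut at about 30% in these data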;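 also: 0% = DMSO wells and 100% = unlabeled Bim-BH3 peptide competitor; inhibitors lower millipolarization by displacing the labeled peptide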
MEX-5 binding = C. elegans MEX-5 TCR-2 RNA binding activity; Q9XUB2; MEX-5/FITC-TCR2 RNA binding, fluorescence polarization; stronger effect = lower value; activity score (negative = inhibition of binding), % at 10 µM; 300,000 tested, 0.38% active;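 active = inhibition past about -25% in most replicates, and total fluorescence under double the plate's negative control median, limit read from the data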;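 also: 0% = DMSO and -100% = 5 µM competing unlabeled TCR2 RNA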
Target sequence (Q9XUB2 whole entry, looked up): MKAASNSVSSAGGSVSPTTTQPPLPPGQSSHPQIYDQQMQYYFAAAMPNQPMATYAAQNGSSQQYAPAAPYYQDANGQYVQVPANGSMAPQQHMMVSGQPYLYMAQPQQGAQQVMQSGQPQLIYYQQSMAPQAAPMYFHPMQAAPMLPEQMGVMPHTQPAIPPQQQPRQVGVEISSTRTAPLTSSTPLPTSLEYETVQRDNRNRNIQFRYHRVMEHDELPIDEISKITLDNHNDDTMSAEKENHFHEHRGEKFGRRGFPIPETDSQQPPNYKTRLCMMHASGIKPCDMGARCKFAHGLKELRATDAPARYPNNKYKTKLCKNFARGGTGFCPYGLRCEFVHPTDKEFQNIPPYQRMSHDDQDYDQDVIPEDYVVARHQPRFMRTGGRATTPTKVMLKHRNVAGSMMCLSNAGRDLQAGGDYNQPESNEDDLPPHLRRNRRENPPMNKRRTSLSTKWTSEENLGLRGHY
Keap1-Nrf2 PPI = inhibitors of human Keap1-Nrf2 protein-protein interaction; Keap1 Kelch-Nrf2 peptide fluorescence polarization, 1536-well; 340,000 tested, 0.15% active; inhibition, % at 9.4 µM; in the data active = inhibition above about 12%;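 also: human Keap1 Kelch domain with fluorescein labeled Nrf2 9mer peptide probe; 0% = neutral control wells and 100% = peptide positive control; higher means more block of Keap1 binding to Nrf2 peptide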
LANA DNA inh = inhibitors of KSHV LANA C-terminal domain DNA binding | inhibition, % at 9 µM | 340,000 tested, 0.078% active | AID 504423 | MBP-C-LANA/FAM-LBS DNA binding, fluorescence polarization;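 active = highest replicate inhibition at or above 60% at 9 µM, even if other replicates fall short; inactive = all replicates below 60% inhibition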;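 also: 0% = neutral control wells and 100% = 4 µM acridine orange control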
GLD-1 TGE inh = GLD-1-TGE RNA interaction inhibition (C. elegans); inhibition, % at 5.96 µM; Q17339; purified GLD-1 + fluorescein TGE RNA, fluorescence polarization; 320,000 tested, 0.44% active; AID 2280;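 active = percent inhibition above a per-plate cutoff, the plate mean of test compounds plus 3 SD, cut at about 30% in these data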;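 also: 0% = DMSO wells with GLD-1 and probe and 100% = wells lacking GLD-1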
eLon inh = inhibitors of E. coli Lon protease; AID 602123; purified E. coli Lon protease, fluorescence polarization; 360,000 tested, 0.42% active; inhibition, % at 7.94 µM; P0A9M0; in the data active = inhibition above about 13%, passing the limit was not always enough;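 also: 0% = enzyme with probe and DMSO and 100% = no enzyme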
* marks the source's active call; other numbers are inactive results; u = inconclusive; x = no result shown.

SMILES	BCLXL inh	MEX-5 binding	Keap1-Nrf2 PPI	LANA DNA inh	GLD-1 TGE inh	eLon inh
O=C(Nc1ccccc1F)C(=Cc1sc(N2CCOCC2)nc1-c1ccccc1)C(=O)Nc1ccccc1F	10	-43*	-7	54	-24	-20
CCOC(=O)N1C2c3ccccc3C(c3ccccc32)N1C(=O)OCC	x	x	0	-3	x	2
CC1Cc2ccccc2N1Cc1cc(=O)n2ccsc2n1 (stereo not given)	33*	x	0	2	11	10
O=C1/C(=C\c2ccco2)SC(=S)N1C1CCCCC1	3	-3	x	x	-2	x
COc1ccc(N2CCN(C(CNC(=O)c3ccco3)c3cccnc3)CC2)cc1 (stereo not given)	7	-1	-4	0	-7	1
Cn1cc(CCC(=O)N2CCCC(N3CCN(c4ccccc4F)CC3)C2)cn1 (stereo not given)	2	0	4	-1	2	-6
Cc1oc2c(cc(NS(=O)(=O)c3ccc4c5c(cccc35)C(=O)N4)c3ccccc32)c1C(=O)OC(C)C	1	-1	0	0	-2	2
CCOC(=O)N1CC=C2C(C#N)=C(N)C(C#N)(C#N)[C@H](c3ccsc3)[C@H]2C1	41*	u	-11	6	27	2
CCOC(=O)C1=CCC(c2cccs2)N(S(=O)(=O)c2ccc(C)cc2)C1 (stereo not given)	x	x	x	x	x	2
CCN(CCCNC(=O)C1c2ccccc2C(=O)N(CCOC)C1c1ccc(F)cc1)Cc1ccccc1 (stereo not given)	2	-1	3	83*	-6	8
CC(=O)/C(N=Nc1nc2c([nH]1)c(=O)n(C)c(=O)n2C)=C(\C)O	9	-36*	3	0	11	8
Cc1ccc(C)c(NC(=O)Nc2ccc3c(c2)OCO3)c1	2	3	0	2	3	-8
O=C(CCN1CCN(Cc2ccccc2)CC1)NNC(=O)Nc1cccc([N+](=O)[O-])c1	x	4	2	-1	x	-3
CN=C1S/C(=C\c2ccc(N3CCOCC3)c(F)c2)C(=O)N1C	4	-13	0	9	-1	-3
NC(=O)c1c(N)sc2c1CCCC2	11	-7	3	0	-2	28
CC(C)CN1C(=S)SC(C)(C)C1n1oc(=O)n(-c2ccc(Cl)cc2)c1=O (stereo not given)	6	1	-3	2	4	0
O=c1oc2ccccc2nc1/C=C(O)/C=C\c1ccccc1	57*	2	-3	2	34*	-11
CC(=O)NC1=C(Nc2ccc(N(C)C)cc2)C(=O)c2ccccc2C1=O	9	-2	1	-2	7	-4
COc1ccc(Cl)cc1NS(=O)(=O)c1cccc(C(=O)NCCCN2CCOCC2)c1	x	x	x	x	x	-8
C[C@H](CO)N1C[C@H](C)[C@@H](CN(C)S(=O)(=O)c2cn(C)cn2)Oc2ccc(NC(=O)Cc3ccccc3)cc2C1=O	x	x	-2	3	3	-2
C=CC1=C(C(=O)O)N2C(=O)[C@@H](NC(=O)/C(=N\O)c3csc(N)n3)[C@H]2SC1 (stereo in doubt)	7	-26*	-2	7	11	-1
CCCCCn1c(=O)[nH]c2cc(C(=O)Nc3ccc(OC)cc3)ccc2c1=O	2	0	1	0	4	4
CCOc1ccc(CCNC(=O)COn2nnc3ccc(S(=O)(=O)N4CCOCC4)cc32)cc1OCC	-6	0	1	0	4	-2
CCN(C(=O)COC(=O)/C=C/c1ccc(OC)c(OC)c1)c1c(N)n(Cc2ccccc2)c(=O)[nH]c1=O	x	x	0	0	x	-6
Cc1cc(C(=O)N/N=C2\CCCC(=O)C2)c2ccccc2n1	26	-5	-1	5	74*	15
SMILES	BCLXL inh	MEX-5 binding	Keap1-Nrf2 PPI	LANA DNA inh	GLD-1 TGE inh	eLon inh
CCOC(=O)C1=C(CSc2nc3c(cc2C#N)CN(C)CC3)OC(N)=C(C#N)C1c1ccc(Cl)cc1 (stereo not given)	40*	1	-6	3	33*	-20
O=C1c2ccccc2C(=O)N1c1ccc(Cl)cc1	2	-4	x	x	-1	x
COc1cc2c(cc1CNC[C@H]1O[C@@H](n3cnc4c(N)ncnc43)[C@H](O)[C@@H]1O)OCO2	x	x	2	0	-5	-1
Nc1nc(O)c(N=Nc2ccc(S(N)(=O)=O)cc2)c(=O)[nH]1	x	1	x	x	x	x
Cc1cccn2c(=O)c3cc(C(=O)N(C)C)n(C)c3nc12	32*	-17	5	4	10	11
COc1ccccc1CCC(=O)OCc1csc(CC(=O)Nc2ccccc2C)n1	0	-27*	-1	0	0	5
CCOC(=O)C1=C(c2ccccc2)OC(N)=C(C#N)C1c1ccc(Cl)s1 (stereo not given)	-4	-1	1	4	8	-7
Cc1cc(=O)[nH]c(SCC(=O)N2C(C)CCCC2C)n1 (stereo not given)	5	-1	-3	0	4	2
COc1ccc(CN(C)C(=O)c2cccc(Oc3ccccc3)c2)c(OC)c1OC	1	0	-2	0	2	-8
COc1ccc(NC(=O)COc2cccc(C(F)(F)F)c2)cn1	71*	2	7	15	61*	11
Cc1ccccc1C1C(C#N)=C2NC(=O)c3c(sc4c3CCCCC4)N2C2=C1C(=O)CC(C)(C)C2 (stereo not given)	30	u	x	x	101*	x
O=C(O)c1cc(-c2ccco2)nc2ccccc12	34*	-10	0	12	14	4
CCOC(=O)c1ccc(S(=O)(=O)N2CCN(C(=O)c3ccccn3)CC2)cc1	x	x	2	-2	5	-4
O=C(O)Cc1c[nH]c2cccc(O)c12	12	-15	-7	102*	5	-3
Cc1cc(C)cc(-n2c(N)c(C(=O)Nc3c(C)n(C)n(-c4ccccc4)c3=O)c3nc4ccccc4nc32)c1	32*	1	-2	0	7	1
CC1=C(C#N)c2nc(N)c(C#N)c(C)c2/C1=C\c1ccc(OCC(=O)O)c(Cl)c1	37*	-16	2	9	20	0
Cc1cnc(C(=O)NNC(=O)c2ccc(Br)cc2)cn1	-1	-41*	-1	0	6	4
Cc1cc2oc(=O)cc(-c3cc4ccccc4o3)c2cc1O	8	1	-1	-1	6	4
C/C(N)=C(/C#N)C(=O)CSc1ncnc2ccccc12	-2	-39*	-4	3	-23	-14
CCSc1sccc1C1C(C#N)=C(N)N(c2cccnc2)C2=C1C(=O)CCC2 (stereo not given)	31*	-1	9	4	12	-8
O=C(c1ccc(O)cc1)c1ccc(O)cc1O	6	-7	1	12	3	1
O=C(CCS(=O)(=O)c1ccccc1)Nc1ccc(-c2nc3ccccc3s2)c(O)c1	36*	1	1	1	2	-5
CC1CC(C)CN(CCCNC(=O)C2CCCN(c3ncnc4c3nc3n4CCCCC3)C2)C1 (stereo not given)	4	0	-5	-2	41*	-4
COc1ccc(-n2c(O)c(/C=N/NS(=O)(=O)c3cc(C)ccc3C)c3ccccc3c2=O)cc1OC	54*	-31*	-117	-6	-74	-449
